According to PubChem BioAssay (EPA / NIEHS):
The source made the active and inactive calls. The calls were made as follows: active = hit-call score of the fitted dose curve at least 0.9, where 1 is the maximum; inactive = score below 0.9.

assay: ATG_NF_kB_CIS: Attagene CIS-FACTORIAL HepG2 Assay for human Nuclear Factor Kappa B (NF-kB) (AID 2282991); conditions: HepG2 Attagene cis-factorial NF-kB reporter mRNA; actives raise or lower the signal
Protocol: ATG_CIS is a cell-based, multiplexed-readout assay that uses HepG2, a human liver cell line, with measurements taken at 24 hours after chemical dosing in a 24-well plate.ATG_NF_kB_CIS is one of 52 assay component(s) measured or calculated from the ATG_CIS assay. It is designed to make measurements of mRNA induction, a form of inducible reporter, as detected with fluorescence intensity signals by Reverse transcription polymerase chain reaction (RT-PCR) and Capillary electrophoresis technology.Data from the assay component ATG_NF_kB_CIS was analyzed into 1 assay endpoint. This assay endpoint, ATG_NF_kB_CIS, was analyzed with bidirectional fitting relative to DMSO as the negative control and baseline of activity. Using a type of inducible reporter, measures of mRNA for gain or loss-of-signal activity can be used to understand the reporter gene at the transcription factor-level as they relate to the gene NFKB1. Furthermore, this assay endpoint can be referred to as a primary readout, because this assay has produced multiple assay endpoints where this one serves a reporter gene function. To generalize the intended target to other relatable targets, this assay endpoint is annotated to the dna binding intended target family, where the subfamily is NF-kappa B.
Human liver HepG2 cells are transiently transfected with multiple reporter transcription units (MRTUs) in 6-well plates using FuGene 6 reagent (Roche; 3 ml FuGene/1 mg DNA). The MRTU constructs are regulated by a cis-regulating element (promoter). […] A major difference between the CIS and TRANS system is that in CIS activities of endogenous TFs are measured, whereas the TRANS assay evaluates changes in activities of exogenous, chimeric NR-Gal4 proteins. […] At the end of 24 hour incubation, total RNA was isolated using TriZol reagent (Invitrogen). The isolated RNA is then reverse-transcribed using oligo(dT) primer and Mo-MLV reverse transcriptase (Invitrogen) with DNAse I (Ambion) treatment for 30 min. The one-tenth of the produced cDNA was amplified by PCR using Taq DNA polymerase (Invitrogen) and two reporter sequence-specific primers. The PCR products were fluorescently labeled by primer extension with 6-arboxyfluorescein (6-FAM) 5'-labeled reporter sequence-specific primer (2 min at 95 C, 20 s at 68 C and 10 min at 72 C) and these products were digested with 5U of HpaI (New England Biolabs) for 2h at 37 C. The fragments were purified using Qiaquick PCR columns (Qiagen), analyzed on an ABI 3130xL genetic analyzer (Applied Biosystems) with peak positions identified by using a set of X-rhodamine (ROX)-labeled MapMarker1000 molecular weight standards (BioVentures). The raw capillary electrophoresis data was processed using Attagraph software (Attagene).

SMILES | outcome | AC50
CC(C)Nc1nc(N)nc(Cl)n1 | inactive | 
COc1cc([C@@H]2c3cc4c(cc3[C@@H](O[C@@H]3O[C@@H]5CO[C@@H](C)O[C@H]5[C@H](O)[C@H]3O)[C@H]3COC(=O)[C@H]23)OCO4)cc(OC)c1O | inactive | 
ON=C1CCCCC1 | inactive | 
CCO/C=C1\N=C(c2ccccc2)OC1=O | inactive | 
C=C(C)[C@@H]1CC=C(C)C(=O)C1 | inactive | 
C=C[Si]1(C)O[Si](C)(C=C)O[Si](C)(C=C)O[Si](C)(C=C)O1 (stereo not given) |  | 19.8 µM (active)
CC1CC(O)CC(C)(C)C1 (stereo not given) | inactive | 
Cc1cc(S(=O)(=O)O)ccc1N=Nc1c(O)ccc2ccccc12 | inactive | 
COc1ccc(CCN2CCC(Nc3nc4ccccc4n3Cc3ccc(F)cc3)CC2)cc1 | inactive | 
CCCCCCCC(=O)OCC(O)CO (stereo not given) | inactive | 
CCCCCCCC(=O)OCCCCCC | inactive | 
CC1(C)COCN1 | inactive | 
Nc1ccccc1[N+](=O)[O-] | inactive | 
CC(C)CCOC(=O)c1ccccc1 | inactive | 
CC=Cc1ccc(OC)c(OC)c1 | inactive | 
CCOc1ccc(NC(=O)CC(C)O)cc1 (stereo not given) | inactive | 
C=CC(=O)OCCC#N |  | 50.9 µM (active)
C=C(C)C1CC=C(C)C(=O)C1 (stereo not given) | inactive | 
CC(=O)c1c(C)c([N+](=O)[O-])c(C(C)(C)C)c([N+](=O)[O-])c1C | inactive | 
Cc1ccc(N)c(S(=O)(=O)O)c1 | inactive | 

SMILES | outcome | AC50
CCOC(=O)C(C#N)=C(c1ccccc1)c1ccccc1 | inactive | 
[Cl][Au]([Cl])[Cl] | inactive | 
COC(=O)c1ccc([N+](=O)[O-])cc1 | inactive | 
CCCCCc1ccco1 |  | 54.2 µM (active)
CC1=NN(c2ccc(S(=O)(=O)O)cc2)C(=O)C1 | inactive | 
NCc1ccco1 | inactive | 
Nc1ccc(Cl)c([N+](=O)[O-])c1 | inactive | 
C/C=C(\C)C(=O)OCCc1ccccc1 | inactive | 
CCC(=O)O[C@@H]1C[C@H]2CC[C@]1(C)C2(C)C | inactive | 
Cc1[nH]c(=O)c(C#N)cc1-c1ccncc1 | inactive | 
O=C(c1ccccc1)C(O)c1ccccc1 (stereo not given) | inactive | 
CCCCCCOC(=O)C(C)C | inactive | 
OCc1cccc(Oc2ccccc2)c1 | inactive | 
CC(=O)OCCCc1ccccc1 | inactive | 
Oc1c(Cl)cc(Cl)c(Cl)c1Cc1c(O)c(Cl)cc(Cl)c1Cl | inactive | 
N#Cc1ccc(CC(=O)c2cccc(C(F)(F)F)c2)cc1 | inactive | 
O=C(Nc1ccc2c(c1)Cc1ccccc1-2)C(F)(F)F | inactive | 
Nc1ccn([C@H]2CS[C@@H](CO)O2)c(=O)n1 | inactive | 
OCC(O)c1ccccc1 (stereo not given) | inactive | 
CC(C)(CO)[C@@H](O)C(=O)NCCC(=O)O | inactive | 
